Test results: PubChem BioAssay
For some assays here: Potency and affinity values are given separately. The source made the active and inactive calls. Where a call stands in place of a potency, no number is given. How the calls were made is not given here.

What follows are compounds tested against Plasmodium falciparum protein kinase 6 (PK6, PF3D7_1337100) (UniProt Q8IDW1) (assay: PfPK6 kinase inhibitors, biochemical, TCAMS library (AID 1159586)). Conditions: recombinant PfPK6, Kinase-Glo ATP depletion luminescence.
Plasmodium falciparum protein kinase 6 (PK6, PF3D7_1337100), sequence (Q8IDW1 1-305): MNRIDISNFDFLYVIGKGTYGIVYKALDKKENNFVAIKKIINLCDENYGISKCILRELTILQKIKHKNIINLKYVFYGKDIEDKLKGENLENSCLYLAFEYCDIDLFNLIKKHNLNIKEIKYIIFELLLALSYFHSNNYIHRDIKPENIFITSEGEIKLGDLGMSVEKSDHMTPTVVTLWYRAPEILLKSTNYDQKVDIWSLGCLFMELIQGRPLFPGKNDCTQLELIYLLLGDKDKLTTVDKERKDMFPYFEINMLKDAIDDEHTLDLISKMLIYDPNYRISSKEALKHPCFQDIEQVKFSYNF

Structure (SMILES) | outcome
O=C(NCc1cccs1)[C@H](Cc1ccccc1)Nc1ccnc(NCCc2ccc(F)cc2)n1 | inactive
CCc1ccc(NC(=O)c2ccc(CN3CCCN(CC4CCCCC4)CC3)cc2)cc1 | inactive
O=C(NCc1ccc(F)cc1)Nc1ccc(-c2cccc(-c3nc4ccc(C(F)(F)F)cc4[nH]3)c2)cc1 | inactive
Cc1nc2ccc(NC(=O)c3cc(S(=O)(=O)N(C)C)ccc3Cl)cc2s1 | inactive
Cc1cc(N[C@@H](Cc2ccccc2)C(=O)NCCOc2ccccc2)nc(NCCc2ccc(F)cc2)n1 | inactive
COc1c(C(=O)NC2CCN(Cc3ccccc3)C2)cnc2ccccc12 (stereo not given) | inactive
O=C(c1cccc(-c2cccc(-c3nc4ccccc4[nH]3)c2)c1)N1CCCCC1CN1CCC(O)C1 (stereo not given) | inactive
Cc1cc(F)ccc1Nc1nc(N(C)c2ccccc2)c2cccc(OCCO)c2n1 | inactive
CCC(C)(C)n1c(C)cc2c3c(N)nc(N)nc3ccc21 | inactive
Nc1cccc(CNCc2ccc(-c3cccc(-c4nc5ccc(F)cc5[nH]4)c3)cc2)c1 | inactive
CN(C)Cc1c(O)ccc2[nH]c(-c3ccc(F)cc3F)nc12 | inactive
CO/C(=C/C=C/c1cc2cc(Cl)c(Cl)cc2[nH]1)C(=O)NC1CC(C)(C)N(C)C(C)(C)C1 | inactive
O=C(Nc1cccc(Cl)c1Cl)N1CCc2cc3nccc(N4CCN5CCC[C@H]5C4)c3cc21 | inactive
N#Cc1ccc(N(CCOC(=O)c2ccc(Br)s2)Cc2ccccc2C(F)(F)F)cc1C(F)(F)F | inactive
Clc1cc(Nc2ncnc3sc(C#Cc4ncc[nH]4)cc23)ccc1OCc1ccccn1 | inactive
COc1ccc2nccc([C@@H](O)CN3CCC(NCCOc4ccccc4C(F)(F)F)CC3)c2c1 | inactive
Cc1onc(-c2ccccc2Cl)c1C(=O)Nc1cc(Cl)c(Cl)cc1Cl | inactive
COc1ccc(C(=O)Nc2ccc3nc(N4CCCCC4)cc(C)c3c2)cc1[N+](=O)[O-] | inactive
CCCCCCNc1cc(C)nc2ccc(OC)cc12 | inactive
COc1ccc(CN2CCCN(Cc3cccc(NC(=O)c4ccc(Cl)c(Cl)c4)c3)CC2)cc1 | inactive
CC1=C(C(=O)OCCOCc2ccccc2)C(c2ccccc2C(F)(F)F)C(C(=O)OCCOCc2ccccc2)=C(C)N1 | inactive
CCOC(=O)c1ccc(N=C2SC(=Cc3cc(Br)ccc3O)C(=O)N2C)cc1 | inactive
O=S(=O)(Nc1cccc(CCN2CCCCC2CCN2CCCC2)c1)c1ccc(Oc2ccccc2)cc1 (stereo not given) | inactive
O=C(NCc1ccc(Cl)c(Cl)c1)[C@H]1CNCCN1C(=O)c1ccccc1 | inactive
N#Cc1cccc(NC(=O)Nc2cccc(-c3cccc(-c4nc5ccc(C(F)(F)F)cc5[nH]4)c3)c2)c1 | inactive

These compounds were tested against Protein kinase 7 (PK7), Plasmodium falciparum 3D7 (PF3D7_0213400) (UniProt Q7YTF7) (assay: inhibition of Plasmodium PK7 catalytic activity – biochemical, TCAMS antimalarial set, Kinase-Glo luminescence (AID 1159587)). Conditions: recombinant PfPK7, Kinase-Glo ATP depletion luminescence.
Protein kinase 7 (PK7), Plasmodium falciparum 3D7 (PF3D7_0213400), sequence (Q7YTF7 1-343): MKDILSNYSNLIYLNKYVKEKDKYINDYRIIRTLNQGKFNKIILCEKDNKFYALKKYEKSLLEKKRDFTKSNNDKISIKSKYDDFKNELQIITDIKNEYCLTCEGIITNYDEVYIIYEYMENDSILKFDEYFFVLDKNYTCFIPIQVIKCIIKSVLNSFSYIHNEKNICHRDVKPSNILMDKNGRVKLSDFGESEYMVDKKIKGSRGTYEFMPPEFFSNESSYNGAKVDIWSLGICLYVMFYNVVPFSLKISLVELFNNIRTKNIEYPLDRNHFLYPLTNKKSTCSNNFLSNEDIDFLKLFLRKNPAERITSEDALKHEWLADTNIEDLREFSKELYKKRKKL

Structure (SMILES) | outcome
COc1ccc2nccc(N3CCC(SCCNS(=O)(=O)c4ccc5c(c4)OCCO5)C3)c2n1 (stereo not given) | inactive
CCc1c(CCNCCCCCCNCCc2ccc([N+](=O)[O-])cc2)ccc(OC)c1OC | inactive
CCOC(=O)c1cnc2c(OC)cc(OC)c(Cl)c2c1Nc1ccccc1 | inactive
O=C(Nc1ccc(Cl)cc1)Nc1cccc(CCNCc2ccccc2)c1 | inactive
Nc1nc2c(ncn2OC[C@H]2COP(=O)(O)CO2)c(=O)[nH]1 | inactive
Fc1ccc(Nc2ccnc3cc(-c4cccc(CN5CCCCC5)c4)ccc23)c(Cl)c1 | inactive
COc1ccc(NC(=O)[C@H](CC(C)C)Nc2cc(C)nc(NCCc3cccs3)n2)cc1 | inactive
NC(=O)c1cccc(CNC(=O)NC[C@H]2CN(Cc3ccc(Cl)c(Cl)c3)CCO2)c1 | inactive
O=C(NC1CC1)c1ccc2cc(C(=O)N3Cc4ccccc4C(c4ccccc4)C3)ccc2c1 (stereo not given) | inactive
O=C(Nc1ccc(OC2CCN(Cc3ccc(F)cc3)CC2)c(Cl)c1)c1ccsc1 | inactive
CN(C)Cc1cc(Nc2ccnc3cc(Cl)ccc23)ccc1O | inactive
O=C(Cc1ccc(NC(=O)c2ccc(O)c(-c3ccc(Cl)c(Cl)c3)c2)cc1)NCc1cccc(C(F)(F)F)c1 | inactive
COc1ccc(CNC2CCN(C)CC2)cc1-c1ccc(S(=O)(=O)NCc2ccccc2)cc1 | inactive
CC(C)=CCc1c(-c2ccc(O)cc2O)oc2c3c(cc(O)c2c1=O)OC(C)(C)C=C3 | inactive
COc1ccc2ncc(F)c(NC(=O)C3CCC(NCc4cc5cc(F)cc(F)c5[nH]4)CC3)c2n1 (stereo not given) | inactive
O=C(NCc1cccs1)[C@H](Cc1ccccc1)Nc1ccnc(NCCc2ccc(F)cc2)n1 | inactive
CCc1ccc(NC(=O)c2ccc(CN3CCCN(CC4CCCCC4)CC3)cc2)cc1 | inactive
O=C(NCc1ccc(F)cc1)Nc1ccc(-c2cccc(-c3nc4ccc(C(F)(F)F)cc4[nH]3)c2)cc1 | inactive
Cc1nc2ccc(NC(=O)c3cc(S(=O)(=O)N(C)C)ccc3Cl)cc2s1 | inactive
Cc1cc(N[C@@H](Cc2ccccc2)C(=O)NCCOc2ccccc2)nc(NCCc2ccc(F)cc2)n1 | inactive

Structure (SMILES) | outcome
COc1c(C(=O)NC2CCN(Cc3ccccc3)C2)cnc2ccccc12 (stereo not given) | inactive
O=C(c1cccc(-c2cccc(-c3nc4ccccc4[nH]3)c2)c1)N1CCCCC1CN1CCC(O)C1 (stereo not given) | inactive
Cc1cc(F)ccc1Nc1nc(N(C)c2ccccc2)c2cccc(OCCO)c2n1 | inactive
CCC(C)(C)n1c(C)cc2c3c(N)nc(N)nc3ccc21 | inactive
Nc1cccc(CNCc2ccc(-c3cccc(-c4nc5ccc(F)cc5[nH]4)c3)cc2)c1 | inactive
CN(C)Cc1c(O)ccc2[nH]c(-c3ccc(F)cc3F)nc12 | inactive
CO/C(=C/C=C/c1cc2cc(Cl)c(Cl)cc2[nH]1)C(=O)NC1CC(C)(C)N(C)C(C)(C)C1 | inactive
O=C(Nc1cccc(Cl)c1Cl)N1CCc2cc3nccc(N4CCN5CCC[C@H]5C4)c3cc21 | inactive
N#Cc1ccc(N(CCOC(=O)c2ccc(Br)s2)Cc2ccccc2C(F)(F)F)cc1C(F)(F)F | inactive
Clc1cc(Nc2ncnc3sc(C#Cc4ncc[nH]4)cc23)ccc1OCc1ccccn1 | inactive
COc1ccc2nccc([C@@H](O)CN3CCC(NCCOc4ccccc4C(F)(F)F)CC3)c2c1 | inactive
Cc1onc(-c2ccccc2Cl)c1C(=O)Nc1cc(Cl)c(Cl)cc1Cl | inactive
COc1ccc(C(=O)Nc2ccc3nc(N4CCCCC4)cc(C)c3c2)cc1[N+](=O)[O-] | inactive
CCCCCCNc1cc(C)nc2ccc(OC)cc12 | inactive
COc1ccc(CN2CCCN(Cc3cccc(NC(=O)c4ccc(Cl)c(Cl)c4)c3)CC2)cc1 | inactive
CC1=C(C(=O)OCCOCc2ccccc2)C(c2ccccc2C(F)(F)F)C(C(=O)OCCOCc2ccccc2)=C(C)N1 | inactive
CCOC(=O)c1ccc(N=C2SC(=Cc3cc(Br)ccc3O)C(=O)N2C)cc1 | inactive
O=S(=O)(Nc1cccc(CCN2CCCCC2CCN2CCCC2)c1)c1ccc(Oc2ccccc2)cc1 (stereo not given) | inactive
O=C(NCc1ccc(Cl)c(Cl)c1)[C@H]1CNCCN1C(=O)c1ccccc1 | inactive
N#Cc1cccc(NC(=O)Nc2cccc(-c3cccc(-c4nc5ccc(C(F)(F)F)cc5[nH]4)c3)c2)c1 | inactive
